Screens (PubChem)
Shown are actives, neighbours in structure and some others; about 8% of the full set was active somewhere.
KB-V1 MDR tox: qHTS assay for MDR1-selective chemotherapeutics: Primary screen using the drug-selected MDR subline cells KB-V1. KB-V1 MDR cells viability, CellTiter-Glo, 72 h. Potency, µM (doses to about 46.1 µM), most hits filed as cytotoxic. hit rate 3.4% among 400,000. AID 1347076, 2019; also: % is scaled to controls: 0 for no effect and ±100 for the full control effect; nearly all actives have a fitted effect of over 60% in size
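Following 72 h at 37 degrees C with compound, KB-V1 cell viability was read by CellTiter-Glo luminescence, medium being phenol-red-free DMEM plus 10% FBS; concentration-response parameters came from normalized, curve-fitted qHTS data.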
SW480 rerep: A quantitative high throughput screen for small molecules that induce DNA re-replication in SW480 colon adenocarcinoma cells. SW480 DNA re-replication, Hoechst DNA content imaging, 48 h. Potency, µM (highest dose often 46.1 µM), inactives show at the highest dose re-replication activation, most hits filed as activators. hit rate 1.8% among 340,000. AID 624297, 2012; also: % of control where 0% means no effect; nearly all actives have a fitted effect of over 55% in size
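Compounds, transferred as 23 nL by pin tool, were incubated with cells for 48 hr; DNA content per nucleus was then quantified by Hoechst staining and fluorescence plate imaging.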
HT1080-NT tox: qHTS for induction of synthetic lethality in tumor cells producing 2HG: qHTS for the HT-1080-NT fibrosarcoma cell line. HT-1080-NT fibrosarcoma viability, CellTiter-Glo ATP luminescence, 48 h. Potency, µM (highest dose often 46.1 µM), for the others: top-dose activity, negative = less viability, actives largely listed as cytotoxic. hit rate 1.6% among 360,000. AID 686970, 2013;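 also: NT is the 2HG producing partner of a matched IDH1 knockdown line; 0% = DMSO-treated cells and -100% = media-only wells without cells; nearly all actives have a fitted effect of over 55% in size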
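Toxicity toward the 2HG-producing NT line was scored as %Activity, normalised to DMSO and no-cell wells, from CellTiter-Glo luminescence after 48 hours' treatment.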
KB-3-1 cytotox: qHTS assay for MDR1-selective chemotherapeutics: Primary screen using the parental adenocarcinoma cell KB-3-1; KB-3-1 viability, CellTiter-Glo ATP luminescence, 72 h; Potency, µM (highest dose often 46.1 µM), most hits filed as cytotoxic; hit rate 1.4% among 400,000; AID 1347075, 2019; also: % is scaled to controls: 0 for no effect and ±100 for the full control effect; nearly all actives have a fitted effect of over 60% in size
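Luminescent ATP read-out (CellTiter-Glo) measures survival of drug-naive KB-3-1 cells after 72 h compound exposure at 37 °C. Titration series was screened from lowest to highest concentration, with DMSO vehicle plates as background controls.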
MCF10A rerep: A quantitative high throughput screen for small molecules that induce DNA re-replication in MCF 10a normal breast cells | hit rate 2.9% among 350,000 | Potency, µM (series often up to 46.1 µM), for the others: top-dose activity, positive = re-replication, usual class: activators | MCF 10A DNA re-replication, Hoechst nuclear intensity, 48 h; also: % of control where 0% means no effect; nearly all actives have a fitted effect of over 50% in size
HT1080 IDH1KD tx: qHTS for induction of synthetic lethality in tumor cells producing 2HG: qHTS for the HT-1080-IDH1KD cell line. Potency, µM (doses to about 46.1 µM), inactives show top-dose activity, negative = toxicity, hits mostly cytotoxic. hit rate 2% among 360,000. HT-1080 IDH1 knockdown viability, ATP luminescence, 48 h. AID 686971, 2013;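 also: 0% = DMSO wells and -100% = cell-free medium wells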
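Viability of IDH1-knockdown HT-1080 fibrosarcoma cells was assessed by CellTiter-Glo after 48 h at 37 °C with titrated compound; concentration-effect curves were classified by fit quality and response size.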
Starred values were filed as active, the others as inactive; i = inactive; ? = inconclusive; . = no result given; [ ] = dose if it differs, or a comment. Calls follow the shape of the dose curve; as a rule, active = well fitted curve in the direction sought with a large enough effect; inconclusive = small, poorly fitted or top-dose-only effect, or another doubt; inactive = no such curve, though single readings can be large; an effect the other way counts as inactive or inconclusive. Potency is read from the fitted curve at half-maximal effect.

SMILES	KB-V1 MDR tox	SW480 rerep	HT1080-NT tox	KB-3-1 cytotox	MCF10A rerep	HT1080 IDH1KD tx
COc1ccc(NC(=O)CN(C)C(=O)c2cn(-c3ccccc3)nc2-c2ccc(Cl)cc2)cc1	23µM*	23µM*	?	?	15%	?
COc1cc(C(=O)Nc2nc3ccc4nc(C)sc4c3s2)cc(OC)c1OC	i	-4%	2%	i	-1%	9%
O=C(NCc1ccccc1Cl)C1CCN(c2cnccn2)CC1	i	-2%	0%	i	0.52µM*	2%
CCOC(=O)[C@@H]1[C@H]2COc3cc(OC)ccc3[C@@H]2N2C(=O)N(c3ccc(Cl)cc3)C(=O)[C@]12C	?	-85%	-5%	i	6%	-4%
Cc1nn(-c2ccccc2)c(N2CCCC2)c1/C=N/NC(=S)Nc1ccc(F)cc1	i	5.8µM*	-3%	?	4%	0%
COc1cccc(CC2(CO)CCCN(Cc3ccc(C)s3)C2)c1 (configuration not stated)	?	-17%	2%	i	?	-14%
Cc1cc(Nc2ccc(C)c(Cl)c2)nc(N2CCOCC2)n1	i	?	?	i	?	?
CCOC(=O)C1CCCN(c2ncnc3c2cnn3-c2ccc(Cl)cc2)C1 (configuration not stated)	13µM*	-9%	11%	i	?	?
Cn1c(Cl)c(C(=O)Nc2ccc(Cl)cc2)c2ccccc21	21µM*	22%	-4%	8.2µM*	11%	-23%
Cc1cccc(N2CCN(C(=O)CC(NC(=O)c3ccccc3)c3ccccc3)CC2C)c1 (configuration not stated)	3.7µM*	-30%	0%	?	2%	9%
Cc1ccc(CCNC(=O)C2CCC(=O)N2Cc2ccc(F)cc2)cc1 (configuration not stated)	?	-8%	13%	i	4%	0%
O=C(c1ccco1)N(CCC(c1ccccc1)c1ccco1)Cc1ccc(F)cc1 (configuration not stated)	7.3µM*	?	?	i	10µM*	?
COc1ccc(NC(=O)CCc2ccccc2)cc1NC(=O)c1ccco1	7.3µM*	0%	-26%	i	0%	-11%
O=C(CSC1=NCCN1)Nc1cccc(C(F)(F)F)c1	i	6%	0%	i	?	26µM*
COc1cc(/C=N/Nc2ccc(C(F)(F)F)cn2)cc(OC)c1O	i	12µM*	?	?	23%	?
CCCNC(=O)c1ccc2c(c1)N=C(C)c1c(C)ccc(C)c1S2	?	.	.	0.82µM*	.	.
COc1ccc(CNC(=O)c2sc(=O)n(Cc3ccc(S(=O)(=O)N(C)C)cc3)c2C)cc1	?	.	-22%	?	.	?
Cc1cccc2cc(CN(Cc3ccco3)C(=O)Nc3cccc(C#N)c3)c(Cl)nc12	12µM*	3%	?	i	14%	11µM*
O=C(O)C1(P(=O)(c2ccccc2)c2ccccc2)CCC1	i	-3%	15%	i	0%	17%
CCC(C)NCCOCCOc1ccc(C)cc1Br (configuration not stated)	i	17%	?	i	-1%	?
Cc1ccccc1-c1nc(CN2CCC(C(=O)N3CCN(c4ccccn4)CC3)CC2)c(C)o1	i	16%	-11%	?	16%	-1%
Cc1cccc2nc(-c3ccccn3)c(Nc3ccccc3)n12	6.5µM*	.	.	i	.	.
COc1cccc(CN2CCN(Cc3cccc4nonc34)CC2CCO)c1 (configuration not stated)	i	-100%	-2%	i	0%	7%
CC(=O)NCCc1nc2ccccc2n1CCCCOc1ccc(Cl)cc1	i	.	.	i	.	.
Cc1cc(C)c(S(=O)(=O)Oc2ccccc2[N+](=O)[O-])c(C)c1	15µM*	21µM*	?	i	6.5µM*	?
SMILES	KB-V1 MDR tox	SW480 rerep	HT1080-NT tox	KB-3-1 cytotox	MCF10A rerep	HT1080 IDH1KD tx
CCNC(=O)NC(=O)CSc1ccc(S(=O)(=O)N(C)C2CCCCC2)cn1	21µM*	-3%	-9%	i	7%	0%
COc1cccc(N2CCN(C(=O)c3ccc(CS(=O)c4ccc(C)cc4)o3)CC2)c1 (configuration not stated)	?	?	0.21µM*	0.37µM*	?	0.29µM*
Cc1ccc2cc(CCNC(=O)CC(C)(C)C)c(=O)[nH]c2c1C	?	-11%	-10%	i	13%	2%
Cc1cc2nc(C3CCN(Cc4nnnn4Cc4cccs4)CC3)[nH]c2cc1C	i	?	?	?	19%	1.3µM*
Cc1nn(C)c(C)c1CN(Cc1nc(-c2ccc(F)cc2F)oc1C)C1CC1	?	5%	-2%	i	11%	-16%
Cc1ccc2c(c1)-c1c(ssc1=S)C(C)(C)N2C(=O)CSC1=NCCS1	7.3µM*	11%	-3%	i	18%	-2%
Cc1[nH]nc2c1C(c1cc(Br)cs1)C(C#N)=C(N)O2 (configuration not stated)	16µM*	?	?	13µM*	?	?
CCOC(=O)c1c(NC(=O)C2C3C=CC(C3)C2C(=O)O)sc2c1CCCC2 (configuration not stated)	i	14%	-17%	i	0%	-19%
COc1ccc(OC)c(/C=C2\S/C(=N/NC(=O)c3ccc4ccccc4c3)NC2=O)c1	i	2%	0%	i	16µM*	5%
COC(=O)c1cccc(S(=O)(=O)N2CCCCC2)c1	i	-12%	6%	i	-2%	-12%
CN(N)c1nc(-c2ccccc2)nnc1C(F)(F)F	i	1%	-1%	i	15%	8%
Cc1cc(Cl)c(S(=O)(=O)N2CCCCCC2)cc1OCC(=O)NC1CCCCC1	i	-6%	-4%	i	0%	2%
Cc1ncc(CO)c(/C=N/NC(=O)c2cc(Br)ccc2O)c1O	i	-109%	?	i	2%	?
COc1ccc(CN2C(=O)c3ccccc3C(/C=N\OCc3ccc(C)cc3)C2=O)cc1 (configuration not stated)	?	0%	-21%	21µM*	-6%	-22%
O=C(CCl)N1c2ccccc2Sc2c1ccc1ccccc21	?	?	?	?	18µM*	?
